Records with an inconclusive call do not appear. The source made the active and inactive calls. Unless noted, calls come from the whole dose curve; as a rule, active = well fitted curve in the direction sought with a large enough effect; inconclusive = small, poorly fitted or top-dose-only effect, or another doubt; inactive = no such curve, though single readings can be large; an effect the other way counts as inactive or inconclusive.
Key:
[1] = target: Luciferin 4-monooxygenase (Photinus pyralis) (UniProt P08659); assay: Biochemical firefly luciferase enzyme assay for NPC (AID 624030);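 note: purified P. pyralis luciferase at 10 nM with luciferin and ATP substrate; series mostly up to about 59 µM; nearly all actives have a fitted effect of over 70% in size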
Chain of Luciferin 4-monooxygenase (Photinus pyralis) (P08659 whole entry, looked up): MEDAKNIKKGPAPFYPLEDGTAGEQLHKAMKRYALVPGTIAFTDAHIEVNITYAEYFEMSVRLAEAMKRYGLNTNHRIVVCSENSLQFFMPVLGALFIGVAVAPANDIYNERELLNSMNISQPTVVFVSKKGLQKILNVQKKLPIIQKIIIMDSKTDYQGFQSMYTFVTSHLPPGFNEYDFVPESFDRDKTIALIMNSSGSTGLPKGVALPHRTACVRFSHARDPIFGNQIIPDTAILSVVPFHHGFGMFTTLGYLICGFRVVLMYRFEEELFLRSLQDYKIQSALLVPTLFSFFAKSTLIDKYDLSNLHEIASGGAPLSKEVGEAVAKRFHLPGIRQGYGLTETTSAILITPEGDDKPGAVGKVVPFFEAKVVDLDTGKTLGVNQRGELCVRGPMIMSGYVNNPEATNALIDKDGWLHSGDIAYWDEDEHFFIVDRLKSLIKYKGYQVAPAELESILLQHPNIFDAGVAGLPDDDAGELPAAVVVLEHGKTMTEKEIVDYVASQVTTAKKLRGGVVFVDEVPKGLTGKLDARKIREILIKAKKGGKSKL
Method in brief: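 Counter-screen for direct inhibition of the luciferase enzyme by approved-drug library compounds, run at 10 nM enzyme in 50 mM Tris acetate (final). Luminescence was read within 5 min of enzyme-buffer addition and normalized to PTC124 versus DMSO (0%).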

[2] = qHTS for Inhibitors of the vitamin D receptor (VDR): Hit Validation using a Texas Red Assay (AID 602201); conditions: VDR coregulator binding, Texas Red fluorescence polarization; agonist-bound VDR ligand-binding domain; note: potency is the fitted concentration of half-maximal effect
Method in brief: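 Fluorescence polarization (Ex 595/Em 615 nm) of Texas Red (7 nM) with 1.5 uM VDR-LBD and LG19078 (final concentrations). Compounds were incubated for 2 hours at room temperature.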

[3] = qHTS of Trypanosoma Brucei Inhibitors: LOPAC Validation (AID 624147)
Method in brief: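 Glycolytic pyruvate kinase of T. brucei was incubated with substrate, test compound and 130 uM ADP for 45 minutes at room temperature. Luminescent Kinase-Glo Plus signal was measured after 10 minutes.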

[4] = target: Glucagon-like peptide 1 receptor (Homo sapiens) (UniProt P43220); assay: qHTS of GLP-1 Receptor Agonists: LOPAC Validation (AID 624148);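 note: higher luminescence signal means agonism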
Chain of Glucagon-like peptide 1 receptor (Homo sapiens) (P43220 whole entry, looked up): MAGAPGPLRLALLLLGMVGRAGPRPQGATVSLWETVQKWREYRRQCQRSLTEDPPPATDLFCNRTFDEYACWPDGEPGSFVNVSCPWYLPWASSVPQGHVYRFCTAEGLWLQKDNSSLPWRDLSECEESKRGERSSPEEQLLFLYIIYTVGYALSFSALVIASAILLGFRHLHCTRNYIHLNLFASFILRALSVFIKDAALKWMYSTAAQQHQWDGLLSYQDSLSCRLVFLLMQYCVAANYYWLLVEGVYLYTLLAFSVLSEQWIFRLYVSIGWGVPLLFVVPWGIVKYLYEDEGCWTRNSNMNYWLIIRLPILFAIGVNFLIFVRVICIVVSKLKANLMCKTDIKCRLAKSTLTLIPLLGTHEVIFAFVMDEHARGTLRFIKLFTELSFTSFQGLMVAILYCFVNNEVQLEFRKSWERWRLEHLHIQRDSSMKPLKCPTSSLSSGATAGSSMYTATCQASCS
Method in brief: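 HEK293 cells stably co-expressing a cAMP-responsive luciferase reporter and a hypersensitive GLP-1R were plated 12 h at 37 °C and exposed to compounds for 4-6 hr at 37 °C, 5% CO2. Luminescence was read 12 min after adding detection reagent.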

[5] = qHTS of Nrf2 Activators: LOPAC Validation (AID 624149)
Method in brief: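 AREc32_Fluc cells, 1000/well, OPTI-MEM + 5% FBS, o/n 37 deg C 5% CO2; compound pin-transfer, 24 hr 37 deg C; Steady-Glo 30 min RT, luminescence read.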

[6] = HTS Assay for Allosteric Antagonists of the Human D2 Dopamine Receptor: Hit Validation in HTRF (AID 624455)
Method in brief: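 HTRF read-out; cells stably expressing D1 receptor; hits scored for inhibition of D1-mediated response. Primary screen: calcium flux, force-coupled inducible Hek293 Trex D2 line, antagonism vs EC80 dopamine.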

[7] = Cytotoxicity counterscreen for NFkB agonists and antagonists (AID 624476);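 note: cells exposed to compound for 48 hours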; note: potency is the fitted concentration of half-maximal effect
[8] = qHTS Assay for Identification of Small Molecule Agonists for NFkB Signaling Pathway. (AID 624478);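 note: compounds tested together with TNF alpha at its EC50 of 10 pM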
Method in brief: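 Read-out: 460/530 nm emission at 405 nm excitation after 2 h LiveBLAzer loading; ME-180 NFkB-bla reporter cells exposed 5 h at 37 C to compounds with 10 pM TNF alpha final.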

[9] = S16 Schwann cell viability assay (CellTiter-Glo assay) (AID 624031);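 note: native untransfected S16 rat Schwann cells; cellular ATP luminescence as a viability measure; series mostly up to about 58 µM; nearly all actives have a fitted effect of over 70% in size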
Method in brief: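 Following overnight culture in 10% FBS DMEM, parental S16 rat Schwann cells are dosed for 24 h at 37 °C. Viability is read as CellTiter-Glo luminescence and expressed as % activity relative to DMSO (0%) and no-cell wells.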

[10] = target: Voltage-gated inwardly rectifying potassium channel KCNH2 (Homo sapiens) (UniProt Q12809); assay: qHTS Assay for Small Molecule Inhibitors of the Human hERG Channel Activity (AID 588834);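 note: lower thallium flux fluorescence means stronger hERG block; nearly all actives have a fitted effect of over 50% in size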; note: potency is the fitted concentration of half-maximal effect
Chain of Voltage-gated inwardly rectifying potassium channel KCNH2 (Homo sapiens) (Q12809 whole entry, looked up): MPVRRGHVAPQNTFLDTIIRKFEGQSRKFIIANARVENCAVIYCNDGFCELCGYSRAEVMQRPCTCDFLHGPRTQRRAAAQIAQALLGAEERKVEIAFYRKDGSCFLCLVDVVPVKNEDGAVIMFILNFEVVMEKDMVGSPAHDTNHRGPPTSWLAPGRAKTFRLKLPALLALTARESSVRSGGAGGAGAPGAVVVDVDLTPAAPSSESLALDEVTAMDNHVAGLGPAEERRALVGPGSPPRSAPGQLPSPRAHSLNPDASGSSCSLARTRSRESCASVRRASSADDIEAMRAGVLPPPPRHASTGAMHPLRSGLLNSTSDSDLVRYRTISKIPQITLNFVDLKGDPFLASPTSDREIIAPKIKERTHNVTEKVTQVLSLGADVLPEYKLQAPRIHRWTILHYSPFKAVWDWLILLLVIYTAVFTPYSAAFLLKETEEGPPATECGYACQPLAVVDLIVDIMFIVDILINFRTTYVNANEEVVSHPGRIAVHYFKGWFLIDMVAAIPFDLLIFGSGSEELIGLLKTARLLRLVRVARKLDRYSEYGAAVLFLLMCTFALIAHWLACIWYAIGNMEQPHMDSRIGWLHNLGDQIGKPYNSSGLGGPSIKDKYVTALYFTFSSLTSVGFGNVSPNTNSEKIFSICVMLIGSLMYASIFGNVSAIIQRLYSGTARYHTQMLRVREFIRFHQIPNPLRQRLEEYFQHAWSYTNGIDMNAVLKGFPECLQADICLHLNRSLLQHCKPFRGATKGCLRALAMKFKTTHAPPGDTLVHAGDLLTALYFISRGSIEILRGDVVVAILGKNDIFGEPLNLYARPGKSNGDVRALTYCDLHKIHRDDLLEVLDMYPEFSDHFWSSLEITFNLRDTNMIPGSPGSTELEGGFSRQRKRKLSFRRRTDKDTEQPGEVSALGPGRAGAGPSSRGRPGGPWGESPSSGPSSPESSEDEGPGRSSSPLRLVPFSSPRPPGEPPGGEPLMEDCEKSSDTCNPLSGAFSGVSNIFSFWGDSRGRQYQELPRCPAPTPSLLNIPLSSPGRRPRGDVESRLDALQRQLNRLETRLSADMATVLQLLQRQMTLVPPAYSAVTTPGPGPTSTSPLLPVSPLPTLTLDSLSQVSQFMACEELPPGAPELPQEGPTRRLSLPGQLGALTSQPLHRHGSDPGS
Method in brief: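 Thallium serves as surrogate for K+ influx through BacMam-delivered hERG in U2OS cells. Compounds are added for about 10 minutes after dye loading; stimulation buffer then starts flux, monitored kinetically on FDSS.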

[11] = S16 Schwann cell PMP22 intronic element firefly luciferase assay (AID 624032); note: series mostly up to about 58 µM; nearly all actives have a fitted effect of over 30% in size
Method in brief: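 Rat S16 Schwann cells stably carrying a PMP22 intronic element-driven Fluc reporter were seeded overnight, then exposed to compounds for 24 h at 37 °C. Luminescence was normalized to PTC124 (positive control) and DMSO (0% activity).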

[12] = S16 Schwann cell PMP22 intronic element beta-lactamase assay (AID 624044; calls by dose curve; note: nearly all actives have a fitted effect of over 15% in size; note: potency is the fitted concentration of half-maximal effect)
Method in brief: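 Beta-lactamase reporter under a PMP22 intronic regulatory element in stable S16 rat Schwann cells; 24 h compound exposure. 460 nm blue signal normalized between DMSO (0%) and potassium clavulanate, with 535 nm FRET tracking viability; curves classed by r2 and response.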

[13] = qHTS Assay for Identification of Small Molecule Antagonists for NFkB Signaling Pathway. (AID 624479; calls by dose curve;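 note: pathway stimulated with TNF alpha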; note: potency is the fitted concentration of half-maximal effect)

Measured: Potency

CN1[C@@H]2CCC[C@@H]1CC(NC(=O)c1nn(C)c3ccccc13)C2 (some centres not stated)
inactive: [1]

CC1(C)CCC2=C(O1)c1ccccc1C(=O)C2=O
active: [2] 14.1 µM
inactive: [3] | [4] | [5] | [6]

CC(=O)N(C)C1(c2ccccc2)CCN(CCC[C@]2(c3ccc(Cl)c(Cl)c3)CCCN(C(=O)c3ccccc3)C2)CC1
inactive: [8]
active: [7] 23.5 µM

COc1ccc(Cc2nccc3cc(OC)c(OC)cc23)cc1OC
inactive: [1] | [9] | [3] | [5] | [6]

CC(C)NCC(O)COc1cccc2[nH]ccc12 (configuration not stated)
inactive: [10] | [1] | [9] | [11] | [3] | [4] | [6]

COc1cc(Nc2ncc(F)c(Nc3ccc4c(n3)NC(=O)C(C)(C)O4)n2)cc(OC)c1OC
inactive: [8]
active: [7] 13.2 µM

COCCCCC(=NOCCN)c1ccc(C(F)(F)F)cc1
inactive: [1] | [11] | [12]

Cc1nnc(C(C)C)n1C1C[C@H]2CC[C@@H](C1)N2CC[C@H](NC(=O)C1CCC(F)(F)CC1)c1ccccc1 (some centres not stated)
inactive: [1]

O=C(CCCCCCC(=O)Nc1ccccc1)NO
inactive: [10] | [1] | [9] | [8] | [13]
active: [12] 2.24 µM | [7] 38.2 µM

O=C1Nc2ccc(Cl)cc2C(C#CC2CC2)(C(F)(F)F)O1 (configuration not stated)
active: [13] 30.6 µM
inactive: [1] | [9] | [12] | [8]

CCCCCN(C)CCC(O)(P(=O)(O)O)P(=O)(O)O
inactive: [1] | [9] | [11] | [12] | [3] | [4] | [5] | [6]

CCN1CCC[C@H]1CNC(=O)c1cc(S(N)(=O)=O)ccc1OC
inactive: [10] | [1] | [9] | [11] | [3] | [4] | [5] | [6]

CC(C)[C@H](CO)Nc1nc(Nc2ccc(C(=O)O)c(Cl)c2)c2ncn(C(C)C)c2n1
inactive: [7] | [8] | [13]

COC(=O)[C@@H]1[C@H]2C[C@H]3c4[nH]c5ccccc5c4CCN3C[C@@H]2CC[C@@H]1O
active: [10] 11.2 µM
inactive: [3] | [4] | [5] | [6]

N#C[C@H]1C[C@H]2C[C@@H]2N1C(=O)[C@@H](N)C12CC3CC(CC(O)(C3)C1)C2
inactive: [1]

O=C(O)CCc1nc(-c2ccccc2)c(-c2ccccc2)o1
inactive: [10] | [1] | [9] | [11] | [3] | [4] | [6]

NC(N)=Nc1nc(CSCC/C(N)=N/S(N)(=O)=O)cs1
inactive: [1] | [9] | [11] | [3] | [4] | [5] | [6]
